Reference: PubChem BioAssay (Tox21)
Records with an inconclusive call do not appear. Activity calls are given as the source filed them. Unless noted, calls come from the whole dose curve; as a rule, active = well fitted curve in the direction sought with a large enough effect in the repeat runs; inconclusive = weak or mixed curves; inactive = no such curve, though single readings can be large; an effect the other way counts as inactive or inconclusive.

How the values were obtained:
[1] = qHTS assay to identify small molecule antagonists of the thyroid receptor (TR) signaling pathway - cell viability counter screen (AID 743064); note: nearly all actives have a fitted effect of over 50% in size
Procedure, shortened: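 GH3.TRE-Luc rat pituitary cells carrying a TRE-luciferase reporter were treated with compound plus 1 nM T3 (final) for 23.5 h at 37 °C. Viability was then read in the same wells by CellTiter-Fluor fluorescence after a further 30 min.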

[2] = qHTS assay to identify small molecule antagonists of the thyroid receptor (TR) signaling pathway (AID 743065); note: series mostly up to about 70 µM; nearly all actives have a fitted effect of over 55% in size
Procedure, shortened: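 GH3.TRE-Luc rat pituitary cells (two TREs driving luciferase) were dosed with compound, then stimulated with 1 nM T3 (final) for 23.5 h at 37 C. ONE-Glo luminescence was the read-out, with CellTiter-Fluor fluorescence as the cytotoxicity counter-screen.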

[3] = test system: thyroid hormone receptor (rat, GH3 cells); assay: qHTS assay to identify small molecule agonists of the thyroid receptor (TR) signaling pathway (AID 743066; calls by dose curve)
[4] = target: Estrogen receptor (Homo sapiens) (UniProt P03372); assay: qHTS assay to identify small molecule antagonists of the estrogen receptor alpha (ER-alpha) signaling pathway (AID 743069; active = well fitted curve in the direction sought with a large enough effect in the signal ratio in the repeat runs, not every such curve was filed as active; the % refers to the signal ratio)
Procedure, shortened: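 HEK293 ER-alpha-UAS-bla GripTite cells, held overnight in 2% charcoal-stripped FBS, 5,000 cells/well, preincubated 4 h, then compound plus 17beta-estradiol for 18 h at 37C. Beta-lactamase read by LiveBLAzer B/G FRET substrate, 2 h at room temperature.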

[5] = qHTS assay to identify small molecule antagonists of the estrogen receptor alpha (ER-alpha) signaling pathway - cell viability counter screen (AID 743074; calls by dose curve;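 note: HEK293 cells carrying ER-alpha-UAS-bla reporter stimulated with 17beta-estradiol; nearly all actives have a fitted effect of over 45% in size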)
[6] = target: Estrogen receptor (Homo sapiens) (UniProt P03372); assay: qHTS assay to identify small molecule agonists of the estrogen receptor alpha (ER-alpha) signaling pathway (AID 743075; calls by dose curve)
[7] = target: Estrogen receptor (Homo sapiens) (UniProt P03372); assay: qHTS assay to identify small molecule agonists of the estrogen receptor alpha (ER-alpha) signaling pathway using the BG1 cell line (AID 743079); note: nearly all actives have a fitted effect of over 20% in size
[8] = qHTS assay to identify small molecule antagonists of the estrogen receptor alpha (ER-alpha) signaling pathway using the BG1 cell line (AID 743080; calls by dose curve;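 note: BG1 cells stimulated with 17beta-estradiol alongside compound; series mostly up to about 70 µM; nearly all actives have a fitted effect of over 25% in size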)
Procedure, shortened: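 Readout is ONE-Glo luminescence, taken 30 min at room temperature after reagent addition, preceded by a CellTiter-Fluor viability read; BG1-Luc-4E2 cells had received compound and 17beta-estradiol for 21.5 h at 37 C.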

[9] = qHTS assay to identify small molecule antagonists of the estrogen receptor alpha (ER-alpha) signaling pathway using the BG1 cell line - cell viability counter screen (AID 743081);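 note: compound given together with 17beta-estradiol as the ER stimulus; series mostly up to about 70 µM; nearly all actives have a fitted effect of over 45% in size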
[10] = target: Aromatase (Homo sapiens) (UniProt P11511); assay: qHTS assay to identify aromatase inhibitors (AID 743083); note: series mostly up to about 70 µM; nearly all actives have a fitted effect of over 55% in size

Measured: Potency

Aromatase (Homo sapiens), sequence (P11511 whole entry, looked up): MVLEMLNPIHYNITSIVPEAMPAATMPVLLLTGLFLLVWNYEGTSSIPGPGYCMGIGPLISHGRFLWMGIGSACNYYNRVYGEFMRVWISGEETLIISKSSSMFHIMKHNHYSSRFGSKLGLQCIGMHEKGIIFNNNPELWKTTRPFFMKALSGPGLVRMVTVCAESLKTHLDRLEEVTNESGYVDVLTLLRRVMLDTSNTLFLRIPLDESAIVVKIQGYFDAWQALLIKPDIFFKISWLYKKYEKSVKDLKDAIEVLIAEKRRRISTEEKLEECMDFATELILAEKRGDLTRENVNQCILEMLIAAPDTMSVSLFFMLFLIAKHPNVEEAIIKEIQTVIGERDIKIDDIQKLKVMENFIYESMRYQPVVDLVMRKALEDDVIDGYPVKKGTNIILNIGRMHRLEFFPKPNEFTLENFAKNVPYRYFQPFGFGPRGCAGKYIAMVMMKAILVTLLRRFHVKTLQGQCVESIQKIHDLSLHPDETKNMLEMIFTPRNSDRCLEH
Estrogen receptor (Homo sapiens), sequence (P03372 whole entry, looked up): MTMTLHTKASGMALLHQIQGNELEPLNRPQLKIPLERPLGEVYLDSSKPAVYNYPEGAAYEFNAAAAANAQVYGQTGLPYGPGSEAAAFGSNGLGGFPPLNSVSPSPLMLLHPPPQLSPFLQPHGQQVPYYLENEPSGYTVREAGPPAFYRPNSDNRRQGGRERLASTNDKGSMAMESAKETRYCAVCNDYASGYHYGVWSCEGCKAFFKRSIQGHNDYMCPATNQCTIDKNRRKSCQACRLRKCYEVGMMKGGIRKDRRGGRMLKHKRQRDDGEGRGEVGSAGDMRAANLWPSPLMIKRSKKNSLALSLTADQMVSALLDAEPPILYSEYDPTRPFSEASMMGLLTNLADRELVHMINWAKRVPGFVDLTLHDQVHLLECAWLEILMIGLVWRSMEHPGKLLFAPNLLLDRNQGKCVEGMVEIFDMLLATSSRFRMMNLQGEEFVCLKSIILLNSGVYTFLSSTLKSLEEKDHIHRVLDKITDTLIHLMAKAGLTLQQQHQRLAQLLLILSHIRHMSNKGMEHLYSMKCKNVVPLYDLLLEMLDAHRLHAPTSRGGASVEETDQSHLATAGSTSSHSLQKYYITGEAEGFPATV

CC(C)c1cccc(O)c1
inactive: [1] | [2] | [3] | [4] | [5] | [6] | [7] | [8] | [9] | [10]

O=C1OC(=O)c2cc([N+](=O)[O-])ccc21
inactive: [1] | [2] | [3] | [4] | [5] | [6] | [7] | [8] | [9] | [10]

CC(C)[C@H](N)C(=O)OCCOCn1cnc2c(=O)[nH]c(N)nc21
inactive: [1] | [2] | [3] | [4] | [5] | [6] | [7] | [8] | [9] | [10]

CC(C)(O)Cc1ccccc1
inactive: [1] | [2] | [3] | [4] | [5] | [6] | [7] | [8] | [9] | [10]

CCCC(C)C(=O)O (configuration not stated)
inactive: [1] | [2] | [3] | [4] | [5] | [6] | [7] | [8] | [9] | [10]

Nc1nc2c(ncn2CCC(CO)CO)c(=O)[nH]1
inactive: [1] | [2] | [3] | [4] | [5] | [6] | [7] | [8] | [9] | [10]

CC/C=C\CCCCO
inactive: [1] | [2] | [3] | [4] | [5] | [6] | [7] | [8] | [9] | [10]

NCCN1CCNC1=O
inactive: [1] | [2] | [3] | [4] | [5] | [6] | [7] | [8] | [9] | [10]

Nc1cc(N)cc(C(=O)O)c1
inactive: [1] | [2] | [3] | [4] | [5] | [6] | [7] | [8] | [9] | [10]

Cc1ncc(CSSCc2cnc(C)c(O)c2CO)c(CO)c1O
inactive: [1] | [2] | [3] | [4] | [5] | [6] | [7] | [8] | [9] | [10]

CCC(C)(C)C1CCC(OC)CC1 (configuration not stated)
inactive: [1] | [2] | [3] | [4] | [5] | [6] | [7] | [8] | [9] | [10]

CC(C)[N+](C)(C)CC(O)COc1cccc2ccccc12 (configuration not stated)
inactive: [1] | [2] | [3] | [4] | [5] | [6] | [7] | [8] | [9] | [10]

CC(C)CCOC(=O)CC(C)C
inactive: [1] | [2] | [3] | [4] | [5] | [6] | [7] | [8] | [9] | [10]

CC(C)c1cccc(C(C)C)c1N
inactive: [1] | [2] | [3] | [4] | [5] | [6] | [7] | [8] | [9] | [10]

CC12CCC(CC1=O)C2(C)C (configuration not stated)
inactive: [1] | [2] | [3] | [4] | [5] | [6] | [7] | [8] | [9] | [10]

O=Cc1ccccc1[N+](=O)[O-]
inactive: [1] | [2] | [3] | [4] | [5] | [6] | [7] | [8] | [9] | [10]

CCCCN(CCO)CCO
inactive: [1] | [2] | [3] | [4] | [5] | [6] | [7] | [8] | [9] | [10]

CCC(C(=O)NC(N)=O)c1ccccc1 (configuration not stated)
inactive: [1] | [2] | [3] | [4] | [5] | [6] | [7] | [8] | [9] | [10]

CC(C)COC(=O)C(C)C
inactive: [1] | [2] | [3] | [4] | [5] | [6] | [7] | [8] | [9] | [10]

COC[C@H](c1ccc(C(F)(F)F)cc1)N1CCN(C2(C)CCN(C(=O)c3c(C)ncnc3C)CC2)C[C@H]1C
inactive: [1] | [2] | [3] | [4] | [5] | [6] | [7]

O=C(O)c1ccc[n+]([O-])c1
inactive: [1] | [2] | [3] | [4] | [5] | [6] | [7] | [8] | [9] | [10]

CCCCc1ccc2cccc(S(=O)(=O)O)c2c1
inactive: [1] | [2] | [3] | [4] | [5] | [6] | [7] | [8] | [9] | [10]

CNc1ncnc2nc[nH]c12
inactive: [1] | [2] | [3] | [4] | [5] | [6] | [7] | [8] | [9] | [10]

CC1=CCC2C(C1)C2(C)C (configuration not stated)
inactive: [1] | [2] | [3] | [4] | [5] | [6] | [7] | [8] | [9] | [10]
